Results on 11 compounds are retold here after ChEMBL document CHEMBL1961873, “Compounds: GSK PKIS; Assays: Nanosyn kinase panel” (2012).

Structures are written as SMILES.

Assay [1] has as its system Tyrosine-protein kinase ABL1 (Homo sapiens), P00519 [T315I]. The note with it: at 1 µM.
For assay [2], the system named is Tyrosine-protein kinase ABL1 (Homo sapiens), P00519 [Y253F]. The note with it: at 0.1 µM.
The test system is the same in assay [3]. The note with it: at 1 µM.
In assay [4] the target is Tyrosine-protein kinase ABL1 (Homo sapiens) (UniProt P00519). The note with it: at 0.1 µM.
Assay [5] has the same target. The note with it: at 1 µM.
Assay [6] concerns the target ALK tyrosine kinase receptor (Homo sapiens) (UniProt Q9UM73). The note with it: at 0.1 µM.
The target is the same in assay [7]. The note with it: at 1 µM.
Assay [8] concerns the target Tyrosine-protein kinase ABL2 (Homo sapiens) (UniProt P42684). The note with it: at 0.1 µM.
The target is the same in assay [9]. The note with it: at 1 µM.
Assay [10] deals with Tyrosine-protein kinase receptor UFO (Homo sapiens) (UniProt P30530). The note with it: at 0.1 µM.
The target is the same in assay [11]. The note with it: at 1 µM.
Assay [12] has as its target Tyrosine-protein kinase Blk (Homo sapiens) (UniProt P51451). The note with it: at 0.1 µM.
Assay [13] shares this target. The note with it: at 1 µM.
Assay [14] deals with T1, Cytoplasmic tyrosine-protein kinase BMX (Homo sapiens) (UniProt P51813).
T1 sequence (whole entry): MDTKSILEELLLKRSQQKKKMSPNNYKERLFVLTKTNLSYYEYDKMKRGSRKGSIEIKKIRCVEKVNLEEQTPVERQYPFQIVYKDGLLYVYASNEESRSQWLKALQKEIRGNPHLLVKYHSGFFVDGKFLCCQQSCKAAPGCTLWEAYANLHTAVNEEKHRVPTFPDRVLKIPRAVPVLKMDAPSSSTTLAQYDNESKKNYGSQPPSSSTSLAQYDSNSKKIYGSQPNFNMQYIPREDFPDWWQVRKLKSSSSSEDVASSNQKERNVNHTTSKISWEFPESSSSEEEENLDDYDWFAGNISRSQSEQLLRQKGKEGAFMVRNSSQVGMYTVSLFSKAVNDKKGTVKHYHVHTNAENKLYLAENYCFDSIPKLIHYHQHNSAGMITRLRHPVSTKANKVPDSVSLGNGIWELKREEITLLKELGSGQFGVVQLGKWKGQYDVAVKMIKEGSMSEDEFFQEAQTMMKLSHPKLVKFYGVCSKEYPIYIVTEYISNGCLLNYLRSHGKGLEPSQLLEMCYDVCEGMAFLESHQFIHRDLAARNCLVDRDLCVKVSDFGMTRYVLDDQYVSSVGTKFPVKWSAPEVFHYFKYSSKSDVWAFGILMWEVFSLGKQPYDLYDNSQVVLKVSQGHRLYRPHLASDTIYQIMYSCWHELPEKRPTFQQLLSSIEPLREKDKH
The note with it: at 0.1 µM.

The target of assay [15] is T1, Cytoplasmic tyrosine-protein kinase BMX (Homo sapiens). The note with it: at 1 µM.
For assay [16], the target named is Protein-tyrosine kinase 6 (Homo sapiens) (UniProt Q13882). The note with it: at 0.1 µM.
Assay [17] shares this target. The note with it: at 1 µM.
The target of assay [18] is Tyrosine-protein kinase BTK (Homo sapiens) (UniProt Q06187). The note with it: at 0.1 µM.
The target is the same in assay [19]. The note with it: at 1 µM.
For assay [20], the target named is Tyrosine-protein kinase CSK (Homo sapiens) (UniProt P41240). The note with it: at 0.1 µM.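 Note: value given is the averaged percent inhibition of CSK kinase activity, from the GSK PKIS kinase inhibitor set screening panel.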
Chain of Tyrosine-protein kinase CSK (Homo sapiens) (P41240 2-450 limits assumed): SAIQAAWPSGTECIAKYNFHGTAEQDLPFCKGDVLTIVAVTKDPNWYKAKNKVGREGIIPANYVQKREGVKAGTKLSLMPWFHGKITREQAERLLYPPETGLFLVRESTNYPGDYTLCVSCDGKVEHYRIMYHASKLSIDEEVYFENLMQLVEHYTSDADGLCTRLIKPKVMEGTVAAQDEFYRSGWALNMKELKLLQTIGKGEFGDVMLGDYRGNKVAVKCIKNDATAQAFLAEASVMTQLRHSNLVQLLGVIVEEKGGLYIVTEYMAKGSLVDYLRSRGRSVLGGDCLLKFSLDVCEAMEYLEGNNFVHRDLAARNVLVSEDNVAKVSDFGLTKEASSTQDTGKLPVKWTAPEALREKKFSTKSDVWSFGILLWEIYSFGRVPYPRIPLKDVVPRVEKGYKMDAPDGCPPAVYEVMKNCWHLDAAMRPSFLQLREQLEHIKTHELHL

Chain of Protein-tyrosine kinase 6 (Homo sapiens) (Q13882 whole entry, looked up): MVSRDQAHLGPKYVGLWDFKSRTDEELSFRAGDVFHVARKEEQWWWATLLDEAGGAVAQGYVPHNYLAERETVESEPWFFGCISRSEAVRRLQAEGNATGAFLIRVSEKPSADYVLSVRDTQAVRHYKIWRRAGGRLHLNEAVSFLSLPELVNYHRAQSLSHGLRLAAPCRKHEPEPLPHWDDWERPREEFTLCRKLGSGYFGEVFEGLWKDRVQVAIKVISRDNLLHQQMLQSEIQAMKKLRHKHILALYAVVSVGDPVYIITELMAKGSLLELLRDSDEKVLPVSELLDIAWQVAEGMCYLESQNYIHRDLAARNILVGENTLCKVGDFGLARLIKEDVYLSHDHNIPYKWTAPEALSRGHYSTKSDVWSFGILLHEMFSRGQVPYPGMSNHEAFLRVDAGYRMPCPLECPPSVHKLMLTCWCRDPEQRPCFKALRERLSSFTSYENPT
Chain of Tyrosine-protein kinase BTK (Homo sapiens) (Q06187 whole entry): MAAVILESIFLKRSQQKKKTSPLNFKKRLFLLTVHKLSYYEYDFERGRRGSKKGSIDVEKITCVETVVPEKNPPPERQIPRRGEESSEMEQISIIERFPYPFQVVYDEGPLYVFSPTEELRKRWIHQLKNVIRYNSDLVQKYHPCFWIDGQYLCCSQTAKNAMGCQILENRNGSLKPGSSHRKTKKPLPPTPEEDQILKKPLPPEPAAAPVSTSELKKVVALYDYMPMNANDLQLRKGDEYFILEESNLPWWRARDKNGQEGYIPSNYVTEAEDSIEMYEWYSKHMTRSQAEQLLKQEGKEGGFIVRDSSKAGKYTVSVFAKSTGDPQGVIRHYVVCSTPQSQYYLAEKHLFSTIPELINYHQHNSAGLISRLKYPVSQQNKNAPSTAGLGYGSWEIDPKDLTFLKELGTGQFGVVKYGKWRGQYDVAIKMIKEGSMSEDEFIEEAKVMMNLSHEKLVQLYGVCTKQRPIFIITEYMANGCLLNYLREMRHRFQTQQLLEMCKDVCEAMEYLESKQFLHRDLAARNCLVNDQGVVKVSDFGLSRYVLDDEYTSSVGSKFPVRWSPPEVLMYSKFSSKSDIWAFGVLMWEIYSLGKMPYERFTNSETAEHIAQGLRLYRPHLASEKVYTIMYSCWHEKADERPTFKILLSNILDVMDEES
Chain of Tyrosine-protein kinase receptor UFO (Homo sapiens) (P30530 whole entry): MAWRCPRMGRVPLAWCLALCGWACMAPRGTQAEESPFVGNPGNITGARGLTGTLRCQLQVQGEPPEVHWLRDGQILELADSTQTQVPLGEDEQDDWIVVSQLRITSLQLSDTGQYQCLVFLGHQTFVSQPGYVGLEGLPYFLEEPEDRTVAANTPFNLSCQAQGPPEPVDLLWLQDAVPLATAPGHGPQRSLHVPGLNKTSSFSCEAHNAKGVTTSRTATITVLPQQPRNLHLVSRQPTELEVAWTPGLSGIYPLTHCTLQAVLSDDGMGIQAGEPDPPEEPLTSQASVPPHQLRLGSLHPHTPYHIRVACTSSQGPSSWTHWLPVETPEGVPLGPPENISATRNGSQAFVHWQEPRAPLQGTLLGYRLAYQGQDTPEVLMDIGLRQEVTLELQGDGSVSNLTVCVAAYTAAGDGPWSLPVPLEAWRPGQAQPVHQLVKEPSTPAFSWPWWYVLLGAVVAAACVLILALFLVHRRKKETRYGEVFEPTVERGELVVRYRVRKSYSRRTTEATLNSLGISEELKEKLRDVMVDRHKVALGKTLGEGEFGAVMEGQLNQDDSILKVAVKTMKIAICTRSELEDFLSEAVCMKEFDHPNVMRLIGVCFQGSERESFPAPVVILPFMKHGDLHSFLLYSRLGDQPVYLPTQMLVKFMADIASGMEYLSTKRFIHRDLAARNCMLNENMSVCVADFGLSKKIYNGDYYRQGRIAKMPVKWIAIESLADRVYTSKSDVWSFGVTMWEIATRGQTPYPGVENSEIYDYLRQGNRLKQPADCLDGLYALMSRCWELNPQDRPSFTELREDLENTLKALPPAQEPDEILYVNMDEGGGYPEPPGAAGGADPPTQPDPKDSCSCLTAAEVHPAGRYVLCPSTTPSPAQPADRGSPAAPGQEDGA
Chain of ALK tyrosine kinase receptor (Homo sapiens) (Q9UM73 19-1620 limits assumed): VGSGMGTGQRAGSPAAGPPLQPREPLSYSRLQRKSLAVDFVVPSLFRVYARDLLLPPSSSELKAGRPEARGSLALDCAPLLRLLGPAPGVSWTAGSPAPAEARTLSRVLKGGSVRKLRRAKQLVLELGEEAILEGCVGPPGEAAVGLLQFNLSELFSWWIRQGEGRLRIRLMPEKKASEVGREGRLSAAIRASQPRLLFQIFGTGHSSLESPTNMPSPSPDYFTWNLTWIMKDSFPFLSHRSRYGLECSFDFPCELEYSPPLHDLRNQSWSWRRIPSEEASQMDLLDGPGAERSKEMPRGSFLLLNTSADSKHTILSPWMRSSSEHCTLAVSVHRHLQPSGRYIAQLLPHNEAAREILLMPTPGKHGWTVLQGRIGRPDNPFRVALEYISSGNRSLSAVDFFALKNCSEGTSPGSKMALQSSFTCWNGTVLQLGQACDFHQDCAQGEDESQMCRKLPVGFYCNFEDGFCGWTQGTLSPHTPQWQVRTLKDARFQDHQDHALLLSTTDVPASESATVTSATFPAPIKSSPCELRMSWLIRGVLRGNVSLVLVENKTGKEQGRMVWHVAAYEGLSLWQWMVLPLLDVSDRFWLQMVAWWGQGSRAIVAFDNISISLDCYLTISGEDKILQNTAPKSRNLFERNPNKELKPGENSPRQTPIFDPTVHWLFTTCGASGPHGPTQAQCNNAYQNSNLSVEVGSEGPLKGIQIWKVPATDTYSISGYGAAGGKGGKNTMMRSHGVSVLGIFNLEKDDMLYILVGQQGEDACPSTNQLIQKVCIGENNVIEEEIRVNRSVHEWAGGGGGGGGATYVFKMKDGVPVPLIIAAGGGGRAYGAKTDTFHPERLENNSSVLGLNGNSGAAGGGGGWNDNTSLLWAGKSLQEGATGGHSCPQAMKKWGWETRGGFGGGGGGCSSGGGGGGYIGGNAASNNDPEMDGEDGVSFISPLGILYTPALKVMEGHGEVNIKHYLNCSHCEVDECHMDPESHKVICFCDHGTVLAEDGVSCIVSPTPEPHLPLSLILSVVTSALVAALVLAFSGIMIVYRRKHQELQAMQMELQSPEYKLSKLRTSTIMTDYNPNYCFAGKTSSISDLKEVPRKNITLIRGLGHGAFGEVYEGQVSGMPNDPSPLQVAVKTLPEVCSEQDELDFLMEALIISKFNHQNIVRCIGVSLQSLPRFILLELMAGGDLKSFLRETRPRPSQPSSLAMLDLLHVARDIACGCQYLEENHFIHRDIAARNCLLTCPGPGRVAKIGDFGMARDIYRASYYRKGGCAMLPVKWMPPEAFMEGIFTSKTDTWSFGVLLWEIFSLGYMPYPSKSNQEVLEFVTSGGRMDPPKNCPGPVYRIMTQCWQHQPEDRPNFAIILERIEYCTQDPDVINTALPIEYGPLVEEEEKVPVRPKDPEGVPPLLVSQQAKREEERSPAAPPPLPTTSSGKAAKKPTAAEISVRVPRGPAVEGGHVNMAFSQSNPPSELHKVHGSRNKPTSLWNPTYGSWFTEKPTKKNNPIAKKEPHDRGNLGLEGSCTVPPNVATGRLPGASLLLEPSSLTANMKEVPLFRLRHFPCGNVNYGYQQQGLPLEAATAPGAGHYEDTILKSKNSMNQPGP
Chain of Tyrosine-protein kinase Blk (Homo sapiens) (P51451 2-505 limits assumed): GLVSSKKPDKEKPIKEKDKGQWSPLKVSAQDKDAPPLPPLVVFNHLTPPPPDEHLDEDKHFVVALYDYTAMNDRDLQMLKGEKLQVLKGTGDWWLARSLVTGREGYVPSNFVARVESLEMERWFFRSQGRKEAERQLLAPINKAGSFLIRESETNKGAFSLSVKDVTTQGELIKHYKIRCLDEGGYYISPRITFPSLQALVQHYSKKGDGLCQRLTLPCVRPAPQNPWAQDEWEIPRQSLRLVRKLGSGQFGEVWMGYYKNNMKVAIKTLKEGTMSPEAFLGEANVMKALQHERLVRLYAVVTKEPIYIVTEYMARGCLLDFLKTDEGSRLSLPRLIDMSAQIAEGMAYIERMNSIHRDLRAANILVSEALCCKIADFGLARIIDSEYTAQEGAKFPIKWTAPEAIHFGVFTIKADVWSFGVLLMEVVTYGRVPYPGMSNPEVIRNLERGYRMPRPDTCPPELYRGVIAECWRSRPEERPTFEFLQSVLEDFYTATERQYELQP

What is called inhibition is the change of the read-out against control, counted positive when it falls. For `COC(=O)Nc1nc2cc(Oc3ccc(NC(=O)Nc4cccc(C(=O)O)c4)cc3)ccc2[nH]1`, the inhibition in assay [1] was 15.4%; in assay [2] it was 5.1%; in assay [3], 7.71%; in assay [4], -2.66%; in assay [5], 6.45%; in assay [6] it was -3.78%. In addition, the inhibition in assay [7] was -1.37%; in assay [8], -0.6%; in [9], 3.96%; in assay [10], -0.47%; in assay [11] it was -0.32%; in assay [12], -1.59%. In addition, the inhibition was 0.01% in assay [13]; 0.22% in assay [14]; 0.47% in assay [15]; 0.95% in [16]; -0.37% in [17]; -1.95% in [18]. Further, the inhibition in assay [19] is -2.57%; in [20], 2.42%.
`CN1CCC(C(=O)Nc2n[nH]c3nnc(-c4ccccc4)cc23)CC1`: the inhibition in assay [1] was found to be 5.74%; in assay [2] it was 1.97%; in [3], 5.41%; in assay [4], 2.03%; in [5], 4.42%; in assay [6], 2.9%. For the same compound, the inhibition was 6.61% in assay [7]; 0.96% in assay [8]; 2.58% in assay [9]; -5.95% in [10]; 3.19% in assay [12]; 1.79% in assay [13]. For the same compound, the inhibition is 4.52% in assay [14]; 3.87% in assay [15]; 4.01% in assay [16]; 6.78% in [17]; -0.63% in assay [18]; -0.24% in [19]. In addition, the inhibition in assay [20] turned out to be 4.02%.
On to `COc1cc2ncn(-c3cc(O[C@H](C)c4ccccc4Cl)c(C(N)=O)s3)c2cc1OC`, for which the inhibition was 57.9% in assay [1]; 11.5% in assay [2]; 47.1% in assay [3]; 7.25% in [4]; 47.2% in assay [5]; 4.18% in [6]. In addition, the inhibition in assay [7] was 19%; in assay [8], 4.99%; in assay [9], 37.2%; in [10], -0.27%; in assay [11], 8.37%; in [12], 5.28%. In addition, the inhibition in [13] is 23.4%; in [14] it was 2.09%; in [15], 9.76%; in assay [16], -0.56%; in assay [17], 3.6%; in [18], 1.78%. Also, the inhibition in assay [19] turned out to be 6.48%; in [20], 4.29%.
As to `CN(C)c1cc2c(Nc3ccc4nc(Cc5ccccc5)[nH]c4c3)ncnc2cn1`, the inhibition in assay [1] is 4.5%; in assay [2] it was 4.02%; in assay [3] it was 6.17%; in [4] it was 5.47%; in assay [5], 9.51%; in [6], 4.99%. Further, the inhibition is 4.24% in assay [7]; 4.28% in [8]; 7.06% in assay [9]; -8.08% in assay [10]; -3.19% in assay [11]; 5.31% in assay [12]. Further, the inhibition in assay [13] came to 26.3%; in [14], 1.17%; in [15], 21.5%; in assay [16], 4.68%; in assay [17] it was 6.35%; in assay [18], 1.64%. For the same compound, the inhibition in assay [19] was 4.82%; in [20], 17.4%.
Consider `NCc1ccc(-c2nc(-c3ccc(Cl)c(O)c3)c(-c3ccncc3)[nH]2)cc1`, for which the inhibition in [1] was 24.2%; in [2] it was 12.6%; in assay [3] it was 54.6%; in assay [4], 6.87%; in assay [5], 53.1%; in assay [6], -0.45%. Moreover, the inhibition in assay [7] was 2.22%; in assay [8], 9.17%; in [9], 55.8%; in [10] it was -4.39%; in assay [11], 3.04%; in [12], 0.72%. Further, the inhibition in assay [13] is 10.4%; in [14], 12.4%; in assay [15], 28.9%; in assay [16], 13.9%; in [17], 58.7%; in assay [18], 1.91%. Also, the inhibition in assay [19] is 6.57%; in assay [20], -0.21%.
On to `COc1ccc2cc(-c3c(-c4ccncc4)nc(-c4ccc([S+](C)[O-])cc4)n3C)ccc2c1` (stereo unspecified), for which the inhibition in assay [1] turned out to be 12.1%; in assay [2], 1.26%; in assay [3], 4.12%; in assay [4] it was 2.44%; in [5], 8.87%; in assay [6], 1.63%. The inhibition in assay [7] is 3.57%; in assay [8], 2.63%; in [9], 9.3%; in assay [10] it was -6.33%; in [11], -3.32%; in [12], 1.88%. For the same compound, the inhibition stood at 6.67% in assay [13]; 4.9% in assay [14]; 3.64% in [15]; 8.25% in assay [16]; 42% in assay [17]; 0.83% in assay [18]. For the same compound, the inhibition is 1.4% in [19] and 1.52% in [20].
Take `CCn1c(-c2nonc2N)nc2c(C#CC(C)(C)O)nc(OC[C@@H](N)c3ccccc3)cc21`: the inhibition in assay [1] was 3.35%; in assay [2], 0.12%; in [3] it was 2.98%; in assay [4], 7.72%; in [5], 10.1%; in assay [6], -0.2%. Also, the inhibition in assay [7] amounted to 10.2%; in assay [8], 5.61%; in assay [9], 1.83%; in [10] it was 2.41%; in assay [11] it was 3.03%; in assay [12], 0.59%. In addition, the inhibition was 0.29% in assay [13]; -0.32% in [14]; 0.02% in [15]; 0.79% in assay [16]; -0.34% in assay [17]; -0.1% in [18]. Also, the inhibition in [19] is 1.72%; in assay [20], -1.24%.
In the case of `Cn1cc(C=C2C(=O)Nc3cccnc32)c2ccccc21`, the inhibition in assay [1] stood at 43.9%; in assay [2] it was 10.6%; in assay [3] it was 48.7%; in assay [4], 7.81%; in assay [5], 44.7%; in assay [6] it was 5.12%. Moreover, the inhibition is 9.81% in assay [7]; 3.71% in assay [8]; 20.9% in assay [9]; -2.84% in assay [10]; 19.1% in [11]; 3.27% in assay [14]. In addition, the inhibition came to 4.89% in assay [15]; 0.63% in assay [16]; 2.28% in assay [17]; 1.87% in assay [18]; 3.46% in [19]; 1.5% in [20].
Consider `Cc1nnc(-c2ccc(C)c(-c3ccc(C(=O)Nc4cccc(C#N)c4)cc3)c2)o1`, for which the inhibition in assay [1] was 2.58%; in assay [2], 1.18%; in [3] it was 3.76%; in [4], 3.64%; in assay [5], 5.81%; in assay [6] it was 3.61%. The inhibition is 2.36% in assay [7]; 4.17% in assay [8]; 6.56% in assay [9]; -4.6% in [10]; 2.41% in assay [12]; 3.76% in [13]. Moreover, the inhibition in assay [14] was 4.54%; in assay [15] it was 2.78%; in assay [16], 2.27%; in assay [17], 2.95%; in assay [18], -0.22%; in [19] it was 1.88%. Further, the inhibition in [20] was 0.99%.
For the compound `NS(=O)(=O)c1cccc(-c2ccc3c(NC(=O)C4CC4)n[nH]c3c2)c1`, the inhibition was 25.3% in [1]; 2.68% in assay [2]; 27% in assay [3]; -0.29% in assay [4]; 20.5% in [5]; -1.84% in assay [6]. The inhibition was -1.06% in assay [7]; -1.16% in assay [8]; 1.08% in assay [9]; 1.32% in assay [10]; 2.37% in assay [11]; -0.75% in assay [12]. For the same compound, the inhibition in assay [13] is 0.74%; in assay [14] it was -2.14%; in assay [15], 0.66%; in assay [16], -2.66%; in [17], 0.49%; in assay [18], -0.13%. The inhibition is -1.52% in assay [19] and -7.29% in assay [20].
As to `CS(=O)(=O)CCNCc1ccc(-c2ccc3ncnc(Nc4ccc(OCc5ccccc5)c(Cl)c4)c3c2)o1`, the inhibition in assay [1] came to 2.14%; in assay [2], 0.5%; in assay [3], 1.92%; in [4], 0.58%; in assay [5], 3.7%; in [6] it was 1.08%. Besides, the inhibition in [7] turned out to be 4.89%; in [8], 0.92%; in [9], 5.67%; in assay [10], 0.79%; in [11], 1.26%; in assay [12] it was 0.85%. Besides, the inhibition is 7.53% in assay [13]; 0.69% in [14]; 4.31% in assay [15]; 0.7% in [16]; 14.7% in assay [17]; -0.28% in assay [18]. For the same compound, the inhibition in assay [19] stood at 0.13%; in [20], 0.67%.
